PubChem BioAssay (Tox21)
Records with an inconclusive call do not appear. Active and inactive are the calls of the source. Unless noted, calls come from the whole dose curve; as a rule, active = well fitted curve in the direction sought with a large enough effect in the repeat runs; inconclusive = weak or mixed curves; inactive = no such curve, though single readings can be large; an effect the other way counts as inactive or inconclusive.

Legend:
[1] = qHTS assay to identify small molecule agonists of the vitamin D receptor (VDR) signaling pathway - cell viability counter screen (AID 743224); note: nearly all actives have a fitted effect of over 50% in size; note: potency is the fitted concentration of half-maximal effect
Outline: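 VDR-bla cells, 4 h after plating, exposed to compounds for 16 h at 37C; viability then read in the same wells as CellTiter-Glo luminescence after 30 min at room temperature, following the bla FRET read.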

[2] = qHTS assay to identify small molecule antagonists of the vitamin D receptor (VDR) signaling pathway - cell viability counter screen (AID 743225); note: nearly all actives have a fitted effect of over 50% in size; note: potency is the fitted concentration of half-maximal effect
Outline: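 Cytotoxicity toward the VDR-bla HEK 293T line was scored by ATP-based CellTiter-Glo luminescence, read in the wells already used for the beta-lactamase readout after 16 h compound treatment under 3 nM 1-alpha,25-dihydroxyvitamin D3 stimulation.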

[3] = qHTS assay to identify small molecule agonists of the endoplasmic reticulum stress response signaling pathway - cell viability counter screen (AID 1159517; calls by dose curve; note: nearly all actives have a fitted effect of over 50% in size; note: potency is the fitted concentration of half-maximal effect)
Outline: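 Cells, HeLa ESRE-bla; density, 1,500/well; dosing, 5 hr at 37 C, 5% CO2; readout, CellTiter-Glo luminescence after 30 min RT.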

[4] = qHTS assay to identify small molecule antagonists of the retinoid-related orphan receptor gamma (ROR-gamma) signaling pathway - cell viability counter screen (AID 1159520); note: nearly all actives have a fitted effect of over 50% in size; note: potency is the fitted concentration of half-maximal effect
Outline: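 Cytotoxicity was read from cellular ATP (CellTiter-Glo luminescence) after 16 hr at 37 C with 1 uM doxycycline induction. The inducer was added 2 hr after compound transfer to Tet-on ROR gamma CHO cells.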

[5] = qHTS assay to identify small molecule antagonists of the retinoic acid receptor (RAR) signaling pathway (AID 1159552; note: nearly all actives have a fitted effect of over 50% in size; note: potency is the fitted concentration of half-maximal effect)
Outline: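 Overnight-plated C3RL4 reporter cells get compound, then retinol to 1 uM final; plates sit 6 hr at 37 C, 5% CO2. A luciferase reagent is added and light output recorded after 30 min at room temperature.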

[6] = qHTS assay to identify small molecule antagonists of the estrogen related receptor signaling pathway with the pleiotropic PPARgamma coactivator (PGC) cell viability counter screen (AID 1224822; note: series mostly up to about 46 µM)
Outline: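 PGC/ERR cells rested 6 h, then compound-treated 17.5 h at 37 C. CellTiter-Fluor added for 30 min at 37 C, viability measured by fluorescence intensity.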

[7] = biological target: Nuclear receptor ROR-gamma (Homo sapiens) (UniProt P51449); test: qHTS assay to identify small molecule antagonists of the retinoid-related orphan receptor gamma (ROR-gamma) signaling pathway (AID 1159521; note: nearly all actives have a fitted effect of over 50% in size; note: potency is the fitted concentration of half-maximal effect)
Outline: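 Readout: ONE-Glo luciferase luminescence, 30 min at room temperature. System: Tet-on RORγ CHO, RORE-LUC. Sequence: compound 2 h, doxycycline 1 uM final, 16 h at 37 C.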

[8] = qHTS assay to identify small molecule agonists of the AP-1 signaling pathway - cell viability counter screen (AID 1159525; calls by dose curve; note: nearly all actives have a fitted effect of over 55% in size; note: potency is the fitted concentration of half-maximal effect)
Outline: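 Luminescent ATP readout (Cell Titer Glo, 30 min RT), normalised to DMSO and tetra n-octyl ammonium bromide controls. Cells were ME-180 AP-1-bla in 0.5% dialyzed FBS Opti-MEM, with a 5 h, 37 °C compound exposure.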

[9] = qHTS assay to identify small molecule agonists of the RXR signaling pathway - cell viability counter screen (AID 1159529); note: nearly all actives have a fitted effect of over 50% in size; note: potency is the fitted concentration of half-maximal effect
Outline: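 Tox21 10K compounds were tested for cytotoxicity against GeneBLAzer RXR-alpha HEK 293T cells grown in 2% charcoal-stripped FBS. Exposure lasted 16 hr at 37 C, 5% CO2; viability read by CellTiter-Glo luminescence.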

[10] = qHTS assay to identify small molecule antagonists of the retinoid acid receptor (RAR) signaling pathway - cell viability counter screen (AID 1159551); note: nearly all actives have a fitted effect of over 35% in size; note: potency is the fitted concentration of half-maximal effect
Outline: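 C3RL4 RARE-luciferase cells, 1,000/well, incubated overnight, then dosed with compound plus 1 uM retinol (final). After 6 hr at 37 C, viability read by CellTiter-Glo ATP luminescence following 30 min at room temperature.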

[11] = qHTS assay to identify small molecule antagonists of the estrogen related receptor (ERR) signaling pathway from Tox21 library - cell viability counter screen (AID 1224834); note: nearly all actives have a fitted effect of over 30% in size; note: potency is the fitted concentration of half-maximal effect
Outline: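 ERR reporter cells, 2,000 per well, rested 6 h, then exposed to compound in DMSO for 17.5 hours at 37 C. Viability read as fluorescence after 30 min with CellTiter-Fluor.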

[12] = qHTS assay to identify small molecule agonists of the retinoic acid receptor (RAR) signaling pathway (AID 1159553); note: potency is the fitted concentration of half-maximal effect
Outline: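 C3RL4 RARE-luciferase cells were seeded at 1,000/well and grown overnight at 37 C, then exposed to compounds for 6 hr at 37 C, 5% CO2. Luciferase reagent was added and luminescence was read after 30 min at room temperature.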

[13] = biological target: Retinoic acid receptor RXR-alpha (Homo sapiens) (UniProt P19793); test: qHTS assay to identify small molecule agonists of the RXR signaling pathway (AID 1159527; calls by dose curve; note: nearly all actives have a fitted effect of over 35% in size; note: potency is the fitted concentration of half-maximal effect)
Outline: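 Reporter activation is measured as beta-lactamase activity via FRET substrate cleavage (emission 460/530 nm) in HEK 293T cells expressing an RXR-alpha-driven bla construct, following 16 hr compound exposure at 37 C.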

[14] = qHTS assay to identify small molecule antagonists of the estrogen related receptor (ERR) signaling pathway - cell viability counter screen (AID 1224818); note: series mostly up to about 46 µM
Outline: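 ERR cells, 2,000 per well, compound added after 6 h and incubated 17.5 h at 37 C. Viability read by CellTiter-Fluor fluorescence after a further 30 min at 37 C.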

[15] = qHTS assay to identify small molecule antagonists of the estrogen related receptor (ERR) signaling pathway (AID 1224819)
Outline: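 ERR reporter cell line (NTP) plated at 2,000 cells/well, settled 6 h at 37C/5% CO2, then exposed to LOPAC compounds for 18 h at 37C. One-Glo luciferase luminescence read after 30 min at room temperature.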

[16] = qHTS assay to identify small molecule agonists of the estrogen related receptor (ERR) signaling pathway (AID 1224820)
Outline: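 Quantitative HTS of the LOPAC library used NTP ERR reporter cells treated 18 h at 37 C. Signal is luminescence after One-Glo addition and a 30 min room-temperature incubation.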

[17] = qHTS assay to identify small molecule agonists of the estrogen related receptor signaling pathway with the pleiotropic PPARgamma coactivator (PGC) (AID 1224823)
Outline: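 Cell-based luciferase assay in the NTP-supplied PGC/ERR line, 2,000 cells/well; 18 h compound exposure at 37 C, luminescence after One-Glo.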

[18] = qHTS assay to identify small molecule agonists of the AP-1 signaling pathway (AID 1159526; calls by dose curve)

Measured: Potency

Sequence of Retinoic acid receptor RXR-alpha (Homo sapiens) (P19793 whole entry, looked up): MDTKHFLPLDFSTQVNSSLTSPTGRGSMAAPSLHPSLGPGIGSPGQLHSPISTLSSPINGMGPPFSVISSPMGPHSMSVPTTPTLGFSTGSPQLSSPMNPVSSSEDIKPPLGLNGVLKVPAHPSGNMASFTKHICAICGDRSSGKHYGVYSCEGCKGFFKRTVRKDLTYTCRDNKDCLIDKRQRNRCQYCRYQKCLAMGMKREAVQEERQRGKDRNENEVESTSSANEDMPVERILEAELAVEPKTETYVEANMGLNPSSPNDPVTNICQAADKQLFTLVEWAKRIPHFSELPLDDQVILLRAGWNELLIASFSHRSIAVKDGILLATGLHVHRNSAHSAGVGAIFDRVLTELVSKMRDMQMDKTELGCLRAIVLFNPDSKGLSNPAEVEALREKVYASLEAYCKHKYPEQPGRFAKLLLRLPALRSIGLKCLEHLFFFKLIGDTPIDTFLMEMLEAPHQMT

CC(C)c1cccc(C(C)C)c1N1C(=O)c2ccc(O)cc2C1=O
inactive: [3] | [6]
active: [1] 43.6 µM | [2] 49 µM | [4] 27.3 µM | [5] 24.3 µM

CCCOc1sc(C(=O)N2CCC(c3cc(CN)ccc3F)CC2)c(C)c1Br
active: [1] 35.7 µM | [2] 35.7 µM | [3] 44.9 µM | [7] 28.1 µM | [8] 44.9 µM | [9] 17.9 µM | [10] 62.8 µM | [5] 39.7 µM | [11] 49.9 µM

CC(=O)Nc1ccc(O)cc1
inactive: [1] | [2] | [3] | [4] | [8] | [9] | [10] | [11]

CNC(=O)c1cc(Oc2ccc(NC(=O)Nc3ccc(Cl)c(C(F)(F)F)c3)cc2)ccn1
active: [1] 23.7 µM | [2] 12 µM | [7] 13.3 µM | [5] 29.8 µM | [11] 26.6 µM
inactive: [3] | [8] | [10] | [12]

Brc1ccccc1-c1ccccc1
active: [3] 41.3 µM
not listed: [2] | [4] | [5] | [6] | [9] | [11] | [18]
inactive: all other assays above

COc1cc(C=C2CCC/C(=C\c3ccc(O)c(OC)c3)C2=O)ccc1O
active: [4] 29.8 µM | [8] 26.8 µM | [12] 13.3 µM | [11] 13.3 µM
inactive: [3] | [10] | [5]

CC1=C(/C=C/C(C)=C/C=C/C(C)=C\C=O)C(C)(C)CCC1
active: [1] 41.3 µM | [3] 41.3 µM | [4] 57.9 µM | [13] 0.328 µM | [9] 52 µM | [12] 1.63 µM | [11] 51.6 µM
inactive: [10] | [5]

CCOC(=O)[C@@](C)(N)Cc1ccc(O)c(O)c1
inactive: [1] | [2] | [3] | [4] | [18] | [9] | [10] | [11]

CN(C)CCCN1c2ccccc2CCc2ccccc21
inactive: [1] | [2] | [3] | [4] | [8] | [9] | [10] | [14] | [6]

CC(COC(=O)c1ccccc1)OC(=O)c1ccccc1 (stereo unspecified)
not listed: [4] | [6] | [14] | [15] | [16] | [17]
inactive: all other assays above

C=CC(=C)CCC=C(C)C
active: [1] 54.9 µM
inactive: [2] | [3] | [4] | [8] | [9] | [10] | [11]

CCCCCCCCCC(=O)N(C)C
inactive: [1] | [2] | [3] | [7] | [8] | [18] | [9] | [5] | [11]

NCCCC(O)(P(=O)(O)O)P(=O)(O)O
inactive: [1] | [2] | [3] | [4] | [8] | [18] | [13] | [9] | [10] | [11]

CCCCCCCCCCCCCCCC
inactive: [1] | [2] | [3] | [4] | [8] | [18] | [9] | [10] | [5] | [12]

CC=O
active: [2] 57.5 µM | [3] 16.2 µM | [4] 63.9 µM | [7] 2.02 µM | [9] 14.4 µM | [5] 25.5 µM | [11] 28.6 µM

COc1ccc(-n2nc(CCC(=O)N(C)O)cc2-c2ccc(Cl)cc2)cc1
active: [11] 26.6 µM
inactive: [2] | [3] | [4] | [8] | [5] | [12]

CN1[C@@H]2CC[C@@H]1CC(OC(=O)C(CO)c1ccccc1)C2 (stereo partly specified)
inactive: [3] | [4] | [8] | [18] | [13] | [10] | [11]

C=CCCCCCCC=C
inactive: [2] | [4] | [8] | [18] | [10] | [11]
active: [3] 55.1 µM

O=C(O)c1cccc(Cl)n1
inactive: [3] | [4] | [8] | [18] | [9] | [10] | [5] | [11]

Cc1occc1SSc1ccoc1C
inactive: [2] | [3] | [7] | [8] | [9] | [10]

COc1ccc2sc(C(=O)Nc3nnn[nH]3)c(OC(C)C)c2c1
active: [3] 19.4 µM | [7] 12.1 µM
inactive: [1] | [2] | [8] | [10]

CC(C)(C)C1=CC(=O)C=C(C(C)(C)C)C1=O
not listed: [6] | [7] | [14] | [15] | [16] | [17]
inactive: all other assays above

C1CC(COCC2CO2)CCC1COCC1CO1 (stereo unspecified)
inactive: [3] | [4] | [8] | [9] | [10]

Cc1oc(-c2ccccc2)nc1CCOc1ccc(C[C@H](Nc2ccccc2C(=O)c2ccccc2)C(=O)O)cc1
inactive: [10] | [5]
active: [1] 21.9 µM | [2] 19.5 µM | [3] 54.9 µM

CCCC(CC)CCCCCCCN (stereo unspecified)
inactive: [1] | [2] | [8] | [10] | [5] | [12]
active: [3] 39.9 µM

NC(=O)c1nc(-c2cccc(-c3cc(F)ccc3OCC(F)(F)C(F)(F)F)c2)n[nH]1
active: [3] 61.6 µM | [7] 34.4 µM
inactive: [13] | [12]
